According to PubChem BioAssay AID493169 (National Center for Advancing Translational Sciences (NCATS), 2011):
Records with an inconclusive call do not appear. Where a call stands in place of a potency, no number is given. Activity calls are given as the source filed them. Calls follow the shape of the dose curve; as a rule, active = well fitted inhibition curve with a large enough effect; inconclusive = small, poorly fitted or top-dose-only effect; inactive = flat fitted curve, though single readings scatter.

assay: CHOP2 Reporter Counterscreen Assay for Inhibitors of Ubiquitin-specific Protease USP2a; settings: purified enterokinase, fluorogenic substrate, 485/531 nm; series mostly up to 38.3 µM;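 also: activated enterokinase alone at 50 pM in a cell-free format rather than USP2a or CHOP2; nearly all actives have a fitted effect of over 55% in size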
From the text: NIH Molecular Libraries Probe Centers Network [MLPCN] NIH Chemical Genomics Center [NCGC] MLPCN Grant: XO1-MH079852-01 PI Name: Nicholson, Ben. Progenra Inc, Malvern, PA NCGC Assay Overview: Homeostasis of cellular proteins is maintained through a combination of synthesis and degradation. The pathway that accounts for the majority of protein degradation is the ubiquitin-proteasomal pathway. Ubiquitin (Ub) is highly conserved in all cells and the generation of a multi-Ub chain typically targets proteins for degradation by the proteasome. However, ubiquitination is highly reversible and dynamic. Deubiquitination, the reverse process, is catalyzed through the action of enzymes referred to as isopeptidases or deubiquitinating enzymes (DUBs). This group of enzymes is collectively responsible for maintaining adequate pools of free ubiquitin and regulating the ubiquitination status of cellular proteins. The class of DUBs referred to as the ubiquitin-specific proteases (USP) family functions endoproteolytically to cleave Ub chains from a wide range of protein substrates. USP2a deubiquitinates fatty acid synthase (FASN) which has recently been identified as an emerging oncology target. To identify inhibitors of USP2a a cell-free assay was employed. This assay is a counterscreen against the reporter enzyme used to measure USP2a activity in the primary qHTS assay. The reporter enzyme is a protease (enterokinase, EK; EC 3.4.21.9), which is activated when a Ub sequence is cleaved by USP2a. The counterscreen assay is performed in the same buffer and conditions as the primary USP2a coupled assay but uses fully activated EK alone. The assay gives a fluorescent read-out at excitation/emission wavelengths of 485/531. The assay was provided by Progenra, Inc. and has been licensed for sale by LifeSensors, Inc.
NCGC Assay Protocol: The assay buffer, prepared fresh at the day of the assay, contains 20mM Tris-HCl pH 8.0, 2mM CaCl2, 2mM beta-Mercaptoethanol, 0.05% CHAPS. 3uL of 100 pM EK (50 pM final) was dispensed into a medium-binding black solid Kalypsys 1,536 well plate using the Kalypsys dispenser. The assay plate was then pinned with 23nL compounds in DMSO with the Kalypsys pintool in columns 5-48 (0.3% final DMSO concentration). The negative control was buffer/DMSO only in column 3. The assay plate is incubated at RT for 30min. Subsequently, 3uL of reporter substrate (25nM final) were dispensed into the plate using the Kalypsys dispenser. Plates were read after 10 min at RT on a ViewLux (Perkin Elmer) plate reader using the following wavelengths: Ex 485nm /Em 531nm. Data were normalized to the AC100 inhibition (buffer alone). Concentration-response curves were fitted to the normalized data and the concentration-response curves were then classified based on curve quality (r2), response magnitude and degree of measured activity. The time zero reading was used to flag fluorescence artifacts.
Potency is read from the fitted curve at half-maximal effect.

| Structure (SMILES) | Potency |
| --- | --- |
| C#CCOCCOCCOCCNc1nc(N2CCN(C(=O)CCCCCCCCCCNC(=O)[C@@H](CCSC)n3cc(CCO)nn3)CC2)nc(N2CCN(C(=O)CCCCCCCCCCNC(=O)[C@H](CCCN=C(N)N)n3cc(C[C@@H](C)CC)nn3)CC2)n1 | 2.51 µM (active) |
| CCOC(=O)C1CCCN(CC(=O)Nc2c(C(=O)OC)[nH]c3ccc(C)cc23)C1 (stereo not given) | inactive |
| Cc1cc(=O)oc(C)c1C(=O)NCCc1ccccc1 | inactive |
| O=C1N=c2ccccc2=C1c1sc(Nc2ccc(O)cc2)nc1O | 8.91 µM (active) |
| CC1(C)CC(=O)C2=C(C1)Oc1ncn(CCCO)c(=N)c1C2c1ccccc1 (stereo not given) | inactive |
| Cc1ccccc1C(=O)Nc1ccc2nc3n(c(=O)c2c1)CCC3 | inactive |
| CCCCn1c(SCC(=O)N2CCC(C)CC2)nc2cc(S(N)(=O)=O)ccc21 | inactive |
| COc1ccc(S(=O)(=O)N2CCCC2C(=O)NCc2cccs2)cc1 (stereo not given) | inactive |
| COC(=O)N/N=C\c1cc(Br)ccc1OCc1ccccc1 | inactive |
| Cc1ccc(OCC(=O)Nc2ccc(N3CCCC3)cc2)cc1C | 10 µM (active) |
| CCCNC(=O)CS(=O)Cc1nc(-c2ccccc2C)oc1C (stereo not given) | inactive |
| CN(C)S(=O)(=O)c1cccc(NC(=S)NNC(=O)c2cc3ccccc3cc2O)c1 | inactive |
| Cc1ccc(-c2c(C#N)c(N)nc3c2CCCCC3)o1 | inactive |
| O=C(Cc1cc(=O)[nH]c(=O)[nH]1)NCC1CCCO1 (stereo not given) | inactive |
| O=C(Nc1ncccc1Cl)c1cccc(F)c1 | inactive |
| O=C(NCCc1ccccc1)c1ccc2nc(-c3ccco3)c(-c3ccco3)nc2c1 | 5.01 µM (active) |
| CCOC(=O)C(C)Sc1nnc(Cn2c(=O)sc3ccccc32)n1-c1ccccc1 (stereo not given) | inactive |
| Cc1cc(NC(=O)CN2C(=O)NC3(CCCCC3C)C2=O)no1 (stereo not given) | inactive |
| O=C(CSc1nnnn1-c1ccc(F)cc1)c1ccc(O)c(O)c1 | 12.6 µM (active) |
| Cc1cc(N2CCOCC2)nc(SCC(=O)c2ccc(Cl)cc2)n1 | inactive |

| Structure (SMILES) | Potency |
| --- | --- |
| Cc1ccc(C(=O)O/N=C/c2c(C(F)(F)F)nn(C)c2Sc2ccc(Cl)cc2)cc1 | inactive |
| COC(=O)c1ccccc1NC(=O)CSc1nc(O)cc(=O)n1C1CCCC1 | inactive |
| COC(=O)C1CCN(C(=O)c2cc(-c3ccco3)nc3ccccc23)CC1 | 3.98 µM (active) |
| COc1ccc(-c2csc(N3CCN(C(=O)c4ccco4)CC3)n2)cc1 | inactive |
| Cc1ccc(S(=O)(=O)N2[C@@H](c3ccc(C(C)(C)C)cc3)C(C(=O)O)=CC[C@H]2c2ccc(Cl)cc2)cc1 | 10 µM (active) |
| CC1CCCCN1CCNC(=O)c1cnn2ccccc12 (stereo not given) | inactive |
| CC(C)(C)OC(=O)C[C@H]1C/C=C\C[C@H](CC(=O)N(CCO)Cc2ccccc2)C(=O)NC[C@H](c2ccccc2)OC1=O | inactive |
| CCC(CO)Nc1nc(CN2CCCCC2)nc2scc(-c3ccccc3)c12 (stereo not given) | inactive |
| C#CCOCCOCCOCCNc1nc(N2CCN(C(=O)CCCCCCCCCCNC(=O)[C@@H](CCC(=O)O)n3cc(CCCCCN)nn3)CC2)nc(N2CCN(C(=O)CCCCCCCCCCNC(=O)[C@H](CCCCN)n3cc(C[C@@H](C)CC)nn3)CC2)n1 | 5.62 µM (active) |
| C[C@H](CO)N1C[C@H](C)[C@@H](CN(C)S(=O)(=O)c2ccc(Cl)cc2)Oc2ccc(NS(=O)(=O)c3ccccc3)cc2CC1=O | inactive |
| N#CC(c1ccccc1)c1ccc(C(=O)c2ccc(F)cc2)cc1 (stereo not given) | inactive |
| N#Cc1c(-c2cccs2)nc(SCc2ccc(Cl)cc2)[nH]c1=O | inactive |
| CN(C)C=Nc1ncc2c3ccccc3n(CCN(C)C)c2c1C#N | inactive |
| COc1ccc(Cc2nnc(NC(=O)Cc3cccs3)s2)cc1 | 1.78 µM (active) |
| O=C(Nc1nnc(SCCC2OCCO2)s1)C1CC(=O)N(c2ccc(F)cc2)C1 (stereo not given) | 11.2 µM (active) |
| N#Cc1c(Nc2ccc(Cl)cc2)s[nH]c1=O | inactive |
| CCOc1ccc(CCn2c(-c3ccco3)nc3ccccc3c2=O)cc1OCC | inactive |
| C#CCOCCOCCOCCNc1nc(N2CCN(C(=O)CCCCCCCCCCNC(=O)Cn3cc(CCCCCN)nn3)CC2)nc(N2CCN(C(=O)CCCCCCCCCCNC(=O)[C@H]([C@@H](C)CC)n3cc(CCCCCN)nn3)CC2)n1 | 5.62 µM (active) |
| CCOC(=O)c1c(-c2ccc(C)o2)csc1NC(=O)COC(=O)c1ccc(NC(N)=O)cc1 | inactive |
| COC(=O)CCC(=O)Nc1sc2c(c1C#N)CCCC2 | inactive |
